In the supplement of paper PMC6555819:

These sequences were tested on PPARg DBDmut IVT, anti-PPARg (DBD mutation: PPARg1 K132A/R137A, NR concentration 270 nM) (assay: PBM binding z-score (relative to random genomic background probes); higher = stronger binding; sequences stand for … in GC…GCGATTGACAGCGTAGAATGAAGG).
In short: (§1)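 Binding buffer was PBS pH 7.4 with 2% milk, 0.02% Triton X-100, 1 mM DTT, 0.2 mg/mL BSA and 0.4 mg/ml salmon testes DNA. In it, ligand-free nuclear receptor dimers were incubated 1 h on custom Agilent 4×180K protein-binding microarrays carrying double-stranded probes. Antibodies against each partner (one per run) detected binding, and z-scores were calculated against random background probes after regression normalization of scanned fluorescence.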

Sequence	PBM binding z-score
TCATCTAGGTAATACAGGTGAAAGTCGGCATCTA	1.36
CGTCCAAGGTCAGAAGGTCAGTGAAAGCGACGTG	-0.646
CATACAGGGTCAGCTAAGCCAGAGTAGGGACGGC	0.523
TATACAGGGTCAGAGGCCAGAGTACGAATGTCGA	1.28
GGATCGAGGGCATTCGAGTTGATAGCATGGCGAT	-0.843
ACTAGTTGGTCAGCTGTGGTCACACACAATTCGG	0.115
TCGAGTAGGTTAGGGGCACTCAGAATGGCGTCGA	-1.43
CCTAGAAGGCCAATCTGGGTCACTCAAGGCTTGA	-1.07
ACTTACGAGTCAACGAGGTTATAGCACGCGTATA	0.64
TAGCCTAGGTCATGGGCTAGTATACCACGCGAAC	-0.926
TCTGCTAGGTCAACGATGGTCATCTAATCTGCTA	0.11
TCTATTAGCTGATTAGGGCAACCGAAACAGCGGA	0.319
CTCGAAAGGTGGGTTGAGGTGAGTATACGGATAA	0.0199
CGTCCAAGGTCATAGGAAGTCAGTGAAGACAGAT	-0.147
ATCTATAGGTAACAAGTTCAGTGAAAGAGAGGAC	1.51
TCGTGTAGATCAAGCAGGTTAAGAAAGCCTGAGT	-0.429
CCTGGGAGGACAACAGGAGGTCAGAGCTGCCAGA	-1.21
AGAATGAGGGTATACGTAGATCAGGGAAGAAAGT	0.525
AATACAGGGTCACTAGGCTAGAGTAGGTACGAAT	1.68
TCGAGTAGGTTACTAATGGGGCATTCAGCTTTCT	-0.475

Sequence	PBM binding z-score
GTACCAACGTGAATAGGTCGTTGATGAGTAGGCG	-0.461
CCTACTGGGCCATCAGGTTATTGATATCAACGTT	0.0128
ATCTCTAGGTAAGACTCAGTTCATTGAAGAACGC	1.23
CCTTACGGGTGAAGGTTATAGCACGGGTGGTACG	-1.16
ACCTCTAGGTAAAAGTTCAGTGAATCCCGAGGAT	0.231
CGTCAAAGTTCAACTAAGGTGACGTAAAGCACGC	0.457
CATACTGGGCCATCAGGTCATTGATATCAACGTT	1.18
CCGACTGGGGCATAAGGTTACAATAAGCCAGCCC	-1.42
CGAACTAGGTCAGAACAGGACAGTGCAGGATGAT	0.368
CAAACTTGGTCAAAGGTCAAAGTCGAGCCAACCA	0.873
TCATATAGGCAAATGCTAGGTGAAAGTCCGATCT	0.623
ATCTCTATGTAAAGATAGTTCAGTGAATGCAAAT	1.67
GTACCAAGGAGAATAGGTCGTTGATGAGTAGGCG	-0.217
TATACAGGGCCAAAGGCCAGAGTACGAATGTCGA	-0.0589
GCTGCTAGGTCAGGTTGCTCAGCTAACGGGTACG	-0.836
AGTCAAAGTTCAGGGCGAGGTAACGTAAAGCACG	0.418
ACCTACGGGTCAACGAGGTTATAGCACGCGTATA	0.0693
TCTGCTAAGTCAGTTGGTCAGCTAACGAGCTGCC	-0.363
TATCCTAGGTCATGGGCCAGTATACCACGCGAAC	1.68

What follows are sequences tested on PPARg homodimer (NR concentration 180 nM) in the same assay as above.
In short: as §1

Sequence	PBM binding z-score
TCATCTAGGTAATACAGGTGAAAGTCGGCATCTA	0.913
CGTCCAAGGTCAGAAGGTCAGTGAAAGCGACGTG	3.82
CATACAGGGTCAGCTAAGCCAGAGTAGGGACGGC	1.5
TATACAGGGTCAGAGGCCAGAGTACGAATGTCGA	2.24
GGATCGAGGGCATTCGAGTTGATAGCATGGCGAT	0.175
ACTAGTTGGTCAGCTGTGGTCACACACAATTCGG	0.101
TCGAGTAGGTTAGGGGCACTCAGAATGGCGTCGA	0.271
CCTAGAAGGCCAATCTGGGTCACTCAAGGCTTGA	1.21
ACTTACGAGTCAACGAGGTTATAGCACGCGTATA	0.175
TAGCCTAGGTCATGGGCTAGTATACCACGCGAAC	1.36
TCTGCTAGGTCAACGATGGTCATCTAATCTGCTA	0.637
TCTATTAGCTGATTAGGGCAACCGAAACAGCGGA	-0.183
CTCGAAAGGTGGGTTGAGGTGAGTATACGGATAA	0.652
CGTCCAAGGTCATAGGAAGTCAGTGAAGACAGAT	2.75
ATCTATAGGTAACAAGTTCAGTGAAAGAGAGGAC	1.15
TCGTGTAGATCAAGCAGGTTAAGAAAGCCTGAGT	0.148
CCTGGGAGGACAACAGGAGGTCAGAGCTGCCAGA	1.8
AGAATGAGGGTATACGTAGATCAGGGAAGAAAGT	0.231
AATACAGGGTCACTAGGCTAGAGTAGGTACGAAT	2.15
TCGAGTAGGTTACTAATGGGGCATTCAGCTTTCT	-0.0554

Sequence	PBM binding z-score
GTACCAACGTGAATAGGTCGTTGATGAGTAGGCG	-0.374
CCTACTGGGCCATCAGGTTATTGATATCAACGTT	0.249
ATCTCTAGGTAAGACTCAGTTCATTGAAGAACGC	1.13
CCTTACGGGTGAAGGTTATAGCACGGGTGGTACG	0.456
ACCTCTAGGTAAAAGTTCAGTGAATCCCGAGGAT	0.975
CGTCAAAGTTCAACTAAGGTGACGTAAAGCACGC	4.07
CATACTGGGCCATCAGGTCATTGATATCAACGTT	1.3
CCGACTGGGGCATAAGGTTACAATAAGCCAGCCC	0.586
CGAACTAGGTCAGAACAGGACAGTGCAGGATGAT	1.18
CAAACTTGGTCAAAGGTCAAAGTCGAGCCAACCA	4.08
TCATATAGGCAAATGCTAGGTGAAAGTCCGATCT	0.286
ATCTCTATGTAAAGATAGTTCAGTGAATGCAAAT	0.106
GTACCAAGGAGAATAGGTCGTTGATGAGTAGGCG	0.315
TATACAGGGCCAAAGGCCAGAGTACGAATGTCGA	0.362
GCTGCTAGGTCAGGTTGCTCAGCTAACGGGTACG	0.251
AGTCAAAGTTCAGGGCGAGGTAACGTAAAGCACG	2.91
ACCTACGGGTCAACGAGGTTATAGCACGCGTATA	3.53
TCTGCTAAGTCAGTTGGTCAGCTAACGAGCTGCC	-1.05
TATCCTAGGTCATGGGCCAGTATACCACGCGAAC	1.22
